The values below come from PubChem BioAssay (Tox21).

Results filed as inconclusive are left out. The source made the active and inactive calls. Calls follow the shape of the full dose curve.
% is scaled to controls: 0 for no effect and ±100 for the full control effect.

A short description of the experiment: qHTS assay for small molecule agonists of the p53 signaling pathway (AID 651631). Also: nearly all actives have a fitted effect of over 15% in size. The settings on record: HCT-116 p53RE-bla reporter, beta-lactamase FRET ratio, 16 h; series mostly up to 73.3 µM; activation: at the top concentration. An excerpt:
U.S. Tox21 Program National Center for Advancing Translational Sciences [NCATS] NIH Chemical Genomics Center [NCGC] U.S. Environmental Protection Agency [EPA] National Institutes of Environmental Health Sciences [NIEHS] National Toxicology Program [NTP] U.S. Food and Drug Administration [FDA] Tox21 Assay Overview: p53, a tumor suppressor protein, is activated following cellular insult, including DNA damage and other cellular stresses. The activation of p53 regulates cell fate by inducing DNA repair, cell cycle arrest, apoptosis, or cellular senescence. The activation of p53, therefore, is a good indicator of DNA damage and other cellular stresses. The CellSensor p53RE-bla HCT-116 cell line (Invitrogen) contains a stably integrated beta-lactamase reporter gene under control of the p53 response elements. The activation of the reporter gene under culture conditions can be detected by fluorescence intensity. This cell line was used to screen the Tox21 compound library in a 1536-well plate format and to identify agonists that activate the p53 signaling pathway.
Tox21 Assay Protocol Summary: The p53RE-bla cells were dispensed at 4,000 cells/5 ul/well in 1536-well black wall/clear bottom plates using a Multidrop dispenser. After the assay plates were incubated at a 37 C/5% CO2 incubator for 5 hours, 23 nL of compounds dissolved in DMSO, positive controls or DMSO only was transferred to the assay plate by a pin tool. The plates were incubated at 37 C for 16 hours. After 1 uL of LiveBLAzerTM B/G FRET substrate was added using a Flying Reagent Dispenser, the plates were incubated at room temperature for 2 hours, and fluorescence intensity was measured by an Envision plate reader.
For orientation: In qHTS, concentration-response curves come from the screen itself.
Regarding `CCCCC(CC)COC(=O)c1ccccc1O` (stereo not given), the “activation” value was -2.72% (inactive).
Still for that read-out and setting: as for `C=C(C)C(=O)OCCCCCCCC(C)C`, the figure is -3.33% [at 95.1 µM] (inactive); as for `CS(=O)(=O)O`, 1.32% [at 95.1 µM] (inactive).
On the same count and under the same terms, the figure for `Nc1ccc(S(=O)(=O)Nc2ccnn2-c2ccccc2)cc1` is 4.55% [at 34.7 µM] (inactive); for `CC1=CC(C)C(C=O)CC1` (stereo not given) it is -2.22% (inactive).
Take `CC/C=C\CC/C=C/C(OCC)OCC`: the “activation” value was -2.33% (inactive).
Same read-out and setting: the figure for `Nc1c2c(nc3ccccc13)CCCC2O` (stereo not given) is 0.853% (inactive); for `COC(=O)c1c(Cl)c(Cl)c(C(=O)OC)c(Cl)c1Cl` it is -1.55% (inactive).
With `N#Cc1ccc(C2CCCc3cncn32)cc1` (stereo not given), the “activation” value is 1.96% [at 34.7 µM] (inactive).
As to `CCC(=O)OC(C)c1ccccc1` (stereo not given), the “activation” value is 4.12% (inactive).
Same read-out and setting: as for `Cc1cc(O)cc2c1O[C@](C)(CCC[C@H](C)CCC[C@H](C)CCCC(C)C)CC2`, the figure is 1.36% (inactive).
Take `CC[N+](C)(C)c1cccc(O)c1`: the “activation” value is 3.13% [at 34.7 µM] (inactive).
On the same count and under the same terms, as for `FC(F)OC(Cl)C(F)(F)F` (stereo not given), the figure is -3.6% (inactive); as for `Oc1ccc(C2CNCCc3c2cc(O)c(O)c3Cl)cc1` (stereo not given), -4.83% (inactive); as for `NS(=O)(=O)c1cc2c(cc1Cl)NC(C1CC3C=CC1C3)NS2(=O)=O` (stereo not given), 3.74% (inactive).
As to `Cc1cccn2c(=O)c(-c3nnn[nH]3)cnc12`, the “activation” value is 1.04% (inactive).
Take `CC(C)NCC(O)c1ccc(NS(C)(=O)=O)cc1` (stereo not given): the outcome was inactive.
As for `CCOC(=O)C(=O)OCC`, the “activation” value was 0.572% (inactive).
For `C[N+](C)(C)CC(O)CC(=O)[O-]` (stereo not given), the “activation” value was 3.06% (inactive).
Same read-out and setting: the figure for `O=[N+]([O-])c1ccc(F)cc1F` is -4.43% [at 95.1 µM] (inactive).
With `NS(=O)(=O)c1cc(C(=O)O)cc(N2CCCC2)c1Oc1ccccc1`, the “activation” value is -1.89% [at 34.7 µM] (inactive).
As for `N[C@@H](C(=O)N[C@@H]1C(=O)N2C(C(=O)O)=C(Cl)CS[C@H]12)c1ccccc1`, the “activation” value was -3.08% (inactive).
`CCCCCOC(=O)CCCCC`: the “activation” value was 2.98% (inactive).
In the case of `O=C1CCCC(=O)C1`, the “activation” value was -1.39% (inactive).
For the compound `O=C(CCCN1CCN(c2ccccn2)CC1)c1ccc(F)cc1`, the “activation” value is -4.34% (inactive).
The same measure, in the same setting: as for `CCOC(C)(C)C`, the figure is -1.74% [at 95.1 µM] (inactive); as for `N[C@H]1CN(c2c(F)cc3c(=O)c(C(=O)O)cn(C4C[C@H]4F)c3c2Cl)CC12CC2` (stereo not given in full), -1.89% (inactive); as for `O=C(O)CCCc1ccccc1`, 3.29% (inactive).
Regarding `CC1(C)C(O)C(C)(C)C1O` (stereo not given), the “activation” value was 2.31% (inactive).
On to `O=C1CCCCCCCCCCCN1`, for which the outcome was inactive.
Regarding `C=COCC1CCC(CO)CC1` (stereo not given), the “activation” value was 2.4% (inactive).
`O=S(O)CO`: the result was inactive.
Regarding `N=C(N)c1ccc2cc(OC(=O)c3ccc(N=C(N)N)cc3)ccc2c1`, the “activation” value was -4.47% (inactive).
Still for that read-out and setting: the figure for `NC(=O)c1cn(Cc2c(F)cccc2F)nn1` is -3.53% (inactive).
For `c1ccc(CC2=NCCN2)cc1`, the “activation” value is 1.58% [at 34.7 µM] (inactive).
Consider `OC(CCN1CCCCC1)(c1ccccc1)C1CC2C=CC1C2` (stereo not given), for which the outcome was inactive.
As for `CC(C)(C)NCCNC(C)(C)C`, the “activation” value is -2.27% (inactive).
On to `CCN(CC)CCOCCOC(=O)C1(c2ccccc2)CCCC1`, for which the “activation” value is 6.28% (inactive).
As for `O=C[C@H](O)[C@@H](O)[C@H](O)[C@H](O)CO`, the outcome was inactive.
As for `CC(=O)OCC(=O)[C@@]1(O)CCC2C3CCC4=CC(=O)CC[C@]4(C)C3[C@@H](O)C[C@@]21C` (stereo not given in full), the “activation” value was -2.2% (inactive).
